In PubChem BioAssay (EPA / NIEHS):
Inconclusive results are not listed. Active and inactive are the calls of the source. Rule for the calls, unless noted: active = hit-call score of the fitted dose curve at least 0.9, where 1 is the maximum; inconclusive = response in the unintended direction; inactive = score below 0.9.

Tests used:
[1] = TOX21_p53_BLA_p2_viability: Viability Assessment in the Tox21 HCT-116 p53 Agonism Beta-lactamase Assay, Phase 2 (AID 2283591);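 note: actives lower the ATP signal meaning cytotoxicity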
Procedure, shortened: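 Cytotoxicity readout: CellTiter-Glo ATP luminescence, 30 min at room temperature, after the beta-lactamase read. Cells were HCT116 exposed 16 h at 37C to compounds pin-transferred at 217-fold dilution from DMSO stocks.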

[2] = biological target: Cellular tumor antigen p53 (Homo sapiens) (UniProt P04637); assay: TOX21_p53_BLA_p2_ratio: Tox21 HCT-116 p53 Agonism Beta-lactamase Assay, Ratio, Phase 2 (AID 2283592)
Sequence of Cellular tumor antigen p53 (Homo sapiens) (P04637 whole entry, looked up): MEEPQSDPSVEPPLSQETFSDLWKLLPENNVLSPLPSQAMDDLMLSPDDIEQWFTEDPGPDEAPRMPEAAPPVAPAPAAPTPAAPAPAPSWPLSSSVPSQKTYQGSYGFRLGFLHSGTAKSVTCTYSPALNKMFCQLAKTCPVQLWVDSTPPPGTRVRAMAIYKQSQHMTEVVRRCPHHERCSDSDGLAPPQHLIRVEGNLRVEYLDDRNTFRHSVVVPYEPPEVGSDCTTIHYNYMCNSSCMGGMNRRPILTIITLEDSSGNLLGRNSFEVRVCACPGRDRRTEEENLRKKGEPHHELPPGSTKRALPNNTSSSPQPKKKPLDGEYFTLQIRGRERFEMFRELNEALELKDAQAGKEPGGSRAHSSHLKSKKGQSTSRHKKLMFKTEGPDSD
Procedure, shortened: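 Readout: blue/green (460/530 nm) FRET emission ratio after 2 h CCF4-AM loading at room temperature, excitation 405 nm. HCT116 p53 bla cells, 16 h compound exposure at 37C, 5% CO2; agonist direction fitted against DMSO baseline.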

[3] = biological target: Cellular tumor antigen p53 (Homo sapiens) (UniProt P04637); assay: TOX21_p53_BLA_p3_ratio: Tox21 HCT-116 p53 Agonism Beta-lactamase Assay, Ratio, Phase 3 (AID 2283596)
Procedure, shortened: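 Cells were seeded at 4000/well, rested 5 h at 37C, then dosed with DMSO compound solutions (217-fold dilution) for 16 h. CCF4-AM substrate was loaded for 2 h at room temperature, and the 460/530 nm emission ratio was fitted for gain of signal versus DMSO.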

[4] = biological target: Cellular tumor antigen p53 (Homo sapiens) (UniProt P04637); assay: TOX21_p53_BLA_p5_ratio: Tox21 HCT-116 p53 Agonism Beta-lactamase Assay, Ratio, Phase 5 (AID 2283599)
Procedure, shortened: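 Beta-lactamase reporter ratio (blue 460 nm over green 530 nm, 405 nm excitation) after 2 h CCF4-AM loading, in HCT-116 cells exposed 16 h at 37 C to compounds pinned at 217-fold dilution. Increases relative to DMSO baseline scored.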

[5] = biological target: Cellular tumor antigen p53 (Homo sapiens) (UniProt P04637); assay: TOX21_p53_BLA_p4_ratio: Tox21 HCT-116 p53 Agonism Beta-lactamase Assay, Ratio, Phase 4 (AID 2283601)
Procedure, shortened: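 Signal is the blue/green (460nm/530nm) ratio of cleaved versus uncleaved CCF4-AM substrate, read after 2 h substrate loading. Cells were HCT116 carrying the p53-responsive beta-lactamase reporter, dosed 16 h at 37C, 5% CO2; CellTiter-Glo measured in parallel.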

[6] = TOX21_p53_BLA_p5_viability: Viability Assessment in the Tox21 HCT-116 p53 Agonism Beta-lactamase Assay, Phase 5 (AID 2283600)
Procedure, shortened: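 ATP luminescence (CellTiter-Glo, 30 min, RT) served as the viability read-out, with loss of signal indicating cytotoxicity. Compounds in DMSO were pinned at a 217-fold dilution onto 4000 cells/well and incubated 16 h, 37C.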

PGR (gene 5241) [7] = biological target: PGR (gene 5241) (UniProt P06401); assay: TOX21_PR_BLA_Followup_Agonist_ratio: Tox21 HEK293 Progesterone Receptor (PR) Agonism Beta-lactamase Follow-Up Assay, Ratio (AID 2283933)
Sequence of PGR (gene 5241) (P06401 whole entry, looked up): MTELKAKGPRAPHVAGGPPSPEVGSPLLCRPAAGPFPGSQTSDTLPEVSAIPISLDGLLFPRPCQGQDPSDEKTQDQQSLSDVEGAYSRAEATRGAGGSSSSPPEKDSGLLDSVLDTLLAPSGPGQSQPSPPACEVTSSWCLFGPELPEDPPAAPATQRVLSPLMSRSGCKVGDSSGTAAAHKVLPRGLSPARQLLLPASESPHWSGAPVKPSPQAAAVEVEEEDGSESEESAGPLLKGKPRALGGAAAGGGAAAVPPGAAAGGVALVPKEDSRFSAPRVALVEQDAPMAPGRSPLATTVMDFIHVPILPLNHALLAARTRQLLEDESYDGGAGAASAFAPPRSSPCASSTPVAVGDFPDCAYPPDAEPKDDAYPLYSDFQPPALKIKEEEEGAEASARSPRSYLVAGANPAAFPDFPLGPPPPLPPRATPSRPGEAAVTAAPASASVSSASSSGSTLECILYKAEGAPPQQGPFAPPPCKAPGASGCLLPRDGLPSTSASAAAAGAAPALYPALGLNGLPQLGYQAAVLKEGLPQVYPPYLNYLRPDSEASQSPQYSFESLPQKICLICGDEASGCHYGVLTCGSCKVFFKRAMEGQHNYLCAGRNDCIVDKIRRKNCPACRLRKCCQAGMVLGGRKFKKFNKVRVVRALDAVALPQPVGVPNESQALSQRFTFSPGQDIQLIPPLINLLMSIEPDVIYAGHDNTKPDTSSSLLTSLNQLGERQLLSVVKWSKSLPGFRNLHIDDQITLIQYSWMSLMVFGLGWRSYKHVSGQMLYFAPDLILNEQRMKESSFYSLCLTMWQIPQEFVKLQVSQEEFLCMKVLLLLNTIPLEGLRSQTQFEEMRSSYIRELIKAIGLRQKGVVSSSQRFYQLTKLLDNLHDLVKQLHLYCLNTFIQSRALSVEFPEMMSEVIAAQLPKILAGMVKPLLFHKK
Procedure, shortened: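 Cells were seeded and held 6 hr before compound addition, exposed for 16 hr at 37C, then given FRET substrate for 2 hr at room temperature. Agonism was scored from the blue/green substrate cleavage ratio against DMSO controls.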

PGR (gene 5241) [8] = biological target: PGR (gene 5241) (UniProt P06401); assay: TOX21_PR_BLA_Followup_Antagonist_ratio: Tox21 HEK293 Progesterone Receptor (PR) Antagonism Beta-lactamase Follow-Up Assay, Ratio (AID 2283934);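 note: PR-UAS-bla HEK293T cells stimulated with 1 nM R5020 agonist for 16 hr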
Procedure, shortened: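 Cells are plated, rested 6 hr, then dosed with test compound in DMSO and challenged with 1 nM promegestone. After 16 hr incubation, substrate loading for 2 h at room temperature precedes fluorescence reading; viability is measured in the same wells.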

[9] = TOX21_PR_BLA_Followup_Agonist_viability: Viability Assessment in the Tox21 HEK293 Progesterone Receptor (PR) Agonism Beta-lactamase Follow-Up Assay (AID 2283935);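 note: signal loss means lower viability so actives are cytotoxic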
Procedure, shortened: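 Cells were plated in medium with 2% charcoal-stripped FBS and rested 6 hr. Compounds in DMSO were then added for 16 hr at 37C, followed by the FRET substrate step and CellTiter-Glo luminescence after 30 min.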

[10] = TOX21_PR_BLA_Followup_Antagonist_viability: Viability Assessment in the Tox21 HEK293 Progesterone Receptor (PR) Antagonism Beta-lactamase Follow-Up Assay (AID 2283936);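 note: cells exposed to compound with R5020 agonist for 16 h; hits lower the luminescence signal meaning cytotoxicity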
Procedure, shortened: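 PR-UAS-bla HEK293T cells in medium with 2% charcoal-stripped FBS were treated with compounds plus R5020 for 16 hr at 37C. After the beta-lactamase read, CellTiter-Glo was added to the same wells and luminescence read after 30 min at room temperature.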

PGR (gene 5241) [11] = biological target: PGR (gene 5241) (UniProt P06401); assay: TOX21_PR_LUC_Followup_Agonist: Tox21 HEK293 Progesterone Receptor (PR) Agonism Luciferase Follow-Up Assay (AID 2283937; active = hit-call score of the fitted dose curve at least 0.9, where 1 is the maximum; inactive = score below 0.9)
Procedure, shortened: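 Seed HEK293-PR-A-luc cells, wait 5 h, add compounds in DMSO, incubate 16 h at 37C, add ONE-Glo, read luminescence after 30 min. Activity is increase over DMSO controls; run with a viability counter-screen.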

[12] = TOX21_PR_LUC_Followup_Agonist_viability: Viability Assessment in the Tox21 HEK293 Progesterone Receptor (PR) Agonism Luciferase Follow-Up Assay (AID 2283941);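 note: loss of signal means cytotoxicity so actives lower viability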
Procedure, shortened: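 Multiplexed viability endpoint of the PR agonist luciferase follow-up: HEK293-PR-A-luc cells treated 16 h at 37C, with viability scored as decrease in CellTiter-Glo ATP signal.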

[13] = TOX21_p53_BLA_p4_viability: Viability Assessment in the Tox21 HCT-116 p53 Agonism Beta-lactamase Assay, Phase 4 (AID 2283597);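 note: hits lower the luminescence signal meaning cytotoxicity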
Procedure, shortened: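 ATP content by CellTiter-Glo luminescence, 30 min RT, read after the beta-lactamase ratio step. Cells: HCT116, 4000/well, compound added after 5 h, exposure 16 h at 37C. Signal loss = reduced viability.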

Measured: AC50

NC[C@@H]1O[C@H](O[C@H]2[C@@H](O)[C@H](O[C@@H]3[C@@H](O)[C@H](N)C[C@H](N)[C@H]3O[C@H]3O[C@H](CO)[C@@H](O)[C@H](O)[C@H]3N)O[C@@H]2CO)[C@H](N)[C@@H](O)[C@@H]1O
inactive: [1] | [2] | [3] | [4] | [5]

CC1(C)[C@H](C(=O)O)N2C(=O)C[C@H]2S1(=O)=O
inactive: [1] | [2] | [3] | [4] | [5]

CC(C)OC(=O)Nc1ccc2nc(-c3cscn3)[nH]c2c1
inactive: [1]
active: [2] 1520 nM | [3] 2600 nM | [4] 2330 nM | [5] 1090 nM

Oc1cc(O)c(Cl)cc1Cl
active: [2] 64500 nM
inactive: [1] | [3] | [4] | [5]

CCN(CC)CCOC(=O)c1ccc(N)cc1Cl
inactive: [1] | [2] | [3] | [4] | [5]

CN(C)CCC=C1c2ccccc2CSc2ccccc21
active: [5] 16600 nM
inactive: [1] | [2] | [3] | [4]

CC1=C(C(=O)O)N2C(=O)[C@@H](NC(=O)[C@H](N)c3ccc(O)cc3)[C@H]2SC1
inactive: [1] | [2] | [3] | [4] | [6] | [5]

O=C(O)c1cccc(Cl)c1Cl
inactive: [1] | [2] | [3] | [4] | [6] | [5]

CC[N+](C)(C)Cc1ccccc1Br
inactive: [1] | [2] | [3] | [4] | [6] | [5]

c1ccc2c(c1)OCC(CN1CCCCC1)O2 (stereo unspecified)
inactive: [1] | [2] | [3] | [4] | [5]

OC[C@@H](O)C(O)[C@H](O)CO
inactive: [1] | [2] | [3] | [4] | [5]

NC(=O)N[C@@H](CCC(=O)O)C(=O)O
inactive: [1] | [2] | [3] | [4] | [5]

C[C@]12C=CC(=O)C=C1CC[C@@H]1[C@@H]2[C@@H](O)C[C@@]2(C)[C@H]1CC[C@]2(O)C(=O)COC(=O)CCC(=O)O
inactive: [1] | [2] | [3] | [4] | [5]

CCn1c2ccccc2c2cc([N+](=O)[O-])ccc21
active: PGR (gene 5241) [8] 6290 nM
inactive: [1] | [2] | [3] | [4] | [5] | PGR (gene 5241) [7] | [9] | [10] | PGR (gene 5241) [11] | [12]

CC(=C(CCOP(=O)(O)O)SC(=O)c1ccccc1)N(C=O)Cc1cnc(C)nc1N
inactive: [1] | [2] | [3] | [4] | [5]

C=CCSCC1Nc2cc(Cl)c(S(N)(=O)=O)cc2S(=O)(=O)N1 (stereo unspecified)
active: [4] 0.059 nM
inactive: [1] | [2] | [3] | [5]

Cc1cccc(Br)c1
inactive: [1] | [2] | [3] | [4] | [5]

NC(CS)C(=O)O (stereo unspecified)
inactive: [1] | [2] | [3] | [5]

CC(=O)Nc1ccc(C(=O)O)cc1
inactive: [1] | [2] | [3] | [6] | [5]

CN1CCC(CN2c3ccccc3Sc3ccccc32)C1 (stereo unspecified)
inactive: [1] | [2] | [13] | [4]

O=C(NCC(O)CO)c1c(I)c(C(=O)NCC(O)CO)c(I)c(N(CCO)C(=O)CO)c1I (stereo unspecified)
inactive: [1] | [2] | [3] | [6] | [5]

CCC(C)O (stereo unspecified)
inactive: [1] | [2] | [3] | [6]

O=C(Cl)c1ccccc1[N+](=O)[O-]
inactive: [1] | [2] | [3] | [6]

CO/N=C(\C(=O)N[C@@H]1C(=O)N2C(C(=O)[O-])=C(C[n+]3cccc4c3CCC4)CS[C@H]12)c1csc(N)n1
inactive: [1] | [2] | [3] | [6] | [5]

CCCN(CCC)CCc1cccc2c1CC(=O)N2
inactive: [1] | [2] | [3] | [6]

CCCCCCCCCCCCCCCC(=O)NCCO
inactive: [1] | [2] | [3] | [6] | [5]

Nc1ncnc(Nc2ccccc2)n1
inactive: [1] | [2] | [3] | [5]

CC(C)NC[C@@H](O)COc1ccc(CC(N)=O)cc1
inactive: [1] | [2] | [3] | [5]

O=C(CCCN1CCN2CCCC2C1)c1ccc(F)cc1 (stereo unspecified)
inactive: [1] | [2] | [13]

CCOC(=O)O[C@]1(C(=O)OCCl)CC[C@H]2[C@@H]3CCC4=CC(=O)C=C[C@]4(C)[C@H]3[C@@H](O)C[C@@]21C
inactive: [1] | [2] | [3] | [5]

Cc1cc(C)c(NC(=O)C[C@H](CC(=O)O)c2cccc3ccccc23)c(C(=O)N2CCC3(CCCC3)CC2)c1
inactive: [1] | [2] | [3] | [5]

O=C(NC(Cc1cc(=O)[nH]c2ccccc12)C(=O)O)c1ccc(Cl)cc1 (stereo unspecified)
inactive: [1] | [2] | [3] | [5]

N[C@@H](C(=O)N[C@@H]1C(=O)N2C(C(=O)O)=C(Cl)CS[C@H]12)c1ccccc1
inactive: [1] | [2] | [3] | [6] | [5]

CC[C@@H](C)[C@@H](N)C(=O)O
inactive: [1] | [2] | [13] | [4]

COc1cccc(OC)c1C(=O)N[C@@H]1C(=O)N2[C@@H]1SC(C)(C)[C@@H]2C(=O)O
inactive: [1] | [2] | [3] | [6] | [5]
